High-throughput results deposited in PubChem BioAssay by National Center for Advancing Translational Sciences (NCATS).
Giardia FBPA inh – blocks Giardia fructose-bisphosphate aldolase activity. Potency, µM (highest dose often 59.6 µM), inactives show at the highest dose activity, negative = inhibition, most hits filed as inhibitors. A8B2U2. 290,000 compounds, 0.71% hits. purified Giardia FBPA; further: nearly all actives have a fitted effect of over 55% in size
Target sequence (A8B2U2 whole entry, looked up): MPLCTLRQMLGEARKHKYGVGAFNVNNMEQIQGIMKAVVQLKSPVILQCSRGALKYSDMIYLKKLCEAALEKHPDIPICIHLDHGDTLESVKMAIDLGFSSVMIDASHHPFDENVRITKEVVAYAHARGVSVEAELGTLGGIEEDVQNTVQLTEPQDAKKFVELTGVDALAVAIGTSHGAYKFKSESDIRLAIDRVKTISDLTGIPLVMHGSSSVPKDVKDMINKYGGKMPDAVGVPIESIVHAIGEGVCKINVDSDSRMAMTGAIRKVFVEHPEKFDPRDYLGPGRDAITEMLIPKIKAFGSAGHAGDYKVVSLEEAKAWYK
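40 nM FBPA preincubated 10 min at RT with compound (up to 57.5 uM final), then substrate plus GAPDH/TPI/NAD/arsenate coupling and diaphorase/resazurin added. Fluorescence read after 20 min at RT, 525/598 nm.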
AmpC inh no detg – AmpC beta-lactamase inhibition without detergent | P00811 | AmpC nitrocefin hydrolysis, absorbance 480 nm, 0.0001% Triton | Potency, µM (highest dose often 57.1 µM), without a hit: at the top dose activity change, negative = inhibition, actives largely listed as inhibitors | 330,000 compounds, 0.52% hits | AID 485341;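 further: plate controls were no compound for no effect and no enzyme for full effect; nearly all actives have a fitted effect of over 20% in size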
Target sequence (P00811 whole entry, looked up): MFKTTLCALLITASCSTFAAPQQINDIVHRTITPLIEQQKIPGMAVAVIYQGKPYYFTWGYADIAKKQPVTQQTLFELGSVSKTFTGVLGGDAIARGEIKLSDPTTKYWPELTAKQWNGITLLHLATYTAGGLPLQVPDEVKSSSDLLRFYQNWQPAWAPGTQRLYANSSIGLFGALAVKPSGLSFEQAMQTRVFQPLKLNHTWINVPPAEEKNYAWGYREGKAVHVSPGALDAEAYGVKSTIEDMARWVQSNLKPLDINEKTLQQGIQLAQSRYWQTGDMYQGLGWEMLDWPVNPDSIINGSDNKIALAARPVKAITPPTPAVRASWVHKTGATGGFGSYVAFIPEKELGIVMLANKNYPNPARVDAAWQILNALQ
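AmpC (5.3 nM in the dispensed reagent) in 20 mM phosphate pH 7.0 with 0.01% (detergent screen) or 0.0001% Triton X-100 was preincubated with compounds for 15 min at room temperature. Nitrocefin was then added from an 800 uM solution, and hydrolysis was followed at 480 nm.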
Sm TGR inh – blocks Schistosoma mansoni thioredoxin glutathione reductase. purified TGR, DTNB reduction, TNB absorbance 405 nm. Potency, µM (top dose mostly 114 µM), without a hit: top-dose activity change, negative = inhibition, hits mostly inhibitors. 360,000 compounds, 3% hits. AID 485364; further: nearly all actives have a fitted effect of over 60% in size
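Kinetic colorimetric format: TGR-catalysed, NADPH-driven DTNB reduction monitored via TNB absorbance. Enzyme dispensed at 20 nM; compound exposure 15 min at room temperature before reaction start.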
AmpC detergent – blocks E. coli AmpC beta-lactamase in detergent assay | P00811 | AmpC hydrolysis of nitrocefin, absorbance 480 nm, 0.01% Triton | Potency, µM (highest dose often 114 µM), for the others: at the top dose activity change, negative = inhibition, usual class: inhibitors | 370,000 compounds, 0.041% hits | AID 485294;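 further: 0% = no-compound wells and -100% = no-enzyme wells; nearly all actives have a fitted effect of over 25% in size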
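AmpC (5.3 nM in the dispensed reagent) in 20 mM phosphate pH 7.0 with 0.01% (detergent screen) or 0.0001% Triton X-100 was preincubated with compounds for 15 min at room temperature. Nitrocefin was then added from an 800 uM solution, and hydrolysis was followed at 480 nm.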
An asterisk follows results filed as active; ? = inconclusive; . = no result given. Hits are enriched below; roughly 3.6% of the tested compounds scored in any of these assays. The call rests on the fitted dose curve; in most records, active means well fitted curve in the direction sought with a large enough effect; inconclusive means small, poorly fitted or top-dose-only effect, or another doubt; inactive means no such curve, though single readings can be large; an effect the other way counts as inactive or inconclusive. Unless noted, on the % scale 0 is the no-effect control and ±100 the full control effect; potency means the concentration at half of the fitted maximal effect.

SMILES	Giardia FBPA inh	AmpC inh no detg	Sm TGR inh	AmpC detergent
COC(=O)c1ccc(Cl)c(NC(=O)C2CCN(S(=O)(=O)Cc3ccccc3)CC2)c1	.	.	-13%	?
CC1=CC(=NOC(=O)c2cccc([N+](=O)[O-])c2)C=C(C)C1=O	?	-10%	2.8µM*	-6%
CC(=O)N1CCN(C(=O)c2ccc3c(c2)OCCO3)CC1	?	-12%	10%	?
COc1ccc(S(=O)(=O)N2CCc3ccccc32)cc1C(=O)N(CC(C)C)C1CCS(=O)(=O)C1 (stereo unspecified)	.	221%	-2%	-3%
COc1cccc(/C=C/C(=O)OCC(=O)NCCNC(=O)COC(=O)/C=C/c2cccc(OC)c2)c1	.	8%	5%	9%
Cc1cc2c(C)ccc(C)c2nc1SCC(=O)c1cccs1	-4%	0.18µM*	5%	?
O=C(NC(=S)Nc1ccc(S(=O)(=O)N2CCCCCC2)cc1)c1cccs1	-11%	-41%	?	-15%
Cc1cc2nc3c(=O)[nH]c(=S)[nH]c3nc2cc1NC(=O)C(F)(F)F	?	-8%	-2%	-12%
CCOC(=O)C1=C(O)/C(=C\c2cc(C)n(-c3ccc(F)cc3)c2C)N=C1C	?	-35%	14µM*	?
CCc1ccc(CN(C)Cc2nc(Cc3ccc(OC)c(OC)c3)no2)nc1	-23%	80%	32µM*	-3%
Cc1ccc(C(C(=O)NCc2ccco2)N(C(=O)Cn2nnc3ccccc32)c2ccccc2)o1 (stereo unspecified)	-2%	-12%	50µM*	?
CCNc1ncc2nc(-c3ccc(OC)cc3)c(=O)n(CCOC)c2n1	6%	.	.	.
N=C1/C(=C\c2ccc(-c3cccc(Cl)c3)o2)C(=O)N=C2SC=C(c3ccccc3)N12	?	16µM*	?	-7%
COc1cc(/C=C/CN2CCC(CO)(CC3CCCCO3)CC2)ccc1O (stereo unspecified)	-5%	39%	13µM*	4%
COc1ccc(-n2cc(C#N)c(=O)n(Cc3ccc(F)cc3)c2=O)cc1	-21%	-6%	9%	0%
NCCNCCN	18µM*	.	.	.
COc1ccccc1CNC(=O)[C@H](C)NC(=O)C1CCN(C(=O)[C@@H]2CCCN2C(=O)OC(C)(C)C)CC1	0%	29%	-4%	-12%
CCOc1ccccc1-c1nnc2n1N=C(c1cccc(OC)c1)CS2	-16%	.	.	.
NC(=O)N/N=C/c1sc(=O)n(-c2ccccc2)c1Cl	-1%	-3%	32µM*	4%
COc1ccc(N2CCN(C(=O)CS(=O)(=O)c3cccc4nsnc34)CC2)cc1	.	.	50µM*	-7%
CN(C)c1ccc(/C=N/NC(=O)CN2CCN(c3ccc(F)cc3)CC2)cc1	-1%	-9%	21%	-3%
CC(=O)/C=C/c1ccc(C)o1	-4%	1%	7.1µM*	3%
O=C(Cc1c[nH]c2ccccc12)NC1(C(=O)NC2CCCC2)CCCCC1	5%	-29%	0%	-12%
Oc1ccc2c(c1-c1c(O)c(Br)cc3c1CCCC3)CCCC2	-5%	.	.	.
COc1ccc([C@H]2C(C#N)=C([S-])N[C@](C)(O)[C@@H]2[n+]2ccccc2)cc1	-27%	3%	?	2%
SMILES	Giardia FBPA inh	AmpC inh no detg	Sm TGR inh	AmpC detergent
COc1ccc(OC)c(-c2csc(NC(=O)Cc3ccc(F)cc3)n2)c1	.	-14%	11%	6%
COc1ccc(/C=N/NC(=O)c2ccc(-c3ccccc3)cc2)cc1O	2%	35µM*	-1%	-8%
O=C(COC(=O)/C=C/c1cccs1)Nc1nc(-c2cccc(Br)c2)cs1	7%	6.3µM*	-24%	-2%
CCc1ccc(CN(C)C(=O)CCc2nnc(Cc3cccc(C)c3)o2)nc1	4%	75%	-22%	-3%
CC(C)N(CC(=O)Nc1ccc(Cl)cc1C(F)(F)F)C(=O)CCl	-1%	-16%	18µM*	-14%
Cc1ccc(Cn2c(/C=C/c3ccco3)nc3ccccc32)cc1	-11%	-32%	11µM*	-14%
COC(=O)c1cc2sccc2n1Cc1ccc(F)cc1Cl	.	.	-7%	7%
O=C(N/N=C/c1ccccn1)c1ccc(Cl)c(Cl)c1	-8%	-3%	5%	1%
O=C(O)c1cncc(Br)c1	-1%	-4%	-1%	-1%
COc1ccc(-n2c(=O)c3ccccc3n(Cc3ccccc3C)c2=O)c(OC)c1	.	.	2%	4%
CCOc1ccc(-c2nc(SCC(=O)NCCOC)c(-c3ccc(OC)c(OC)c3)[nH]2)cc1	.	.	2%	13%
CC(=O)Nc1ccc(NC(=O)c2nc(S(=O)(=O)Cc3ccc(F)cc3)ncc2Cl)cc1	.	.	3.2µM*	?
O=C(COC(=O)/C=C/c1cccs1)Nc1nc(-c2ccccc2)cs1	0%	-24%	22µM*	-8%
O=C(N/N=C/c1ccoc1)c1ccc(Cl)cc1	.	32%	45µM*	7%
Cc1ccc(-n2nc(C)c3c(C)c(CCC(=O)NCc4ccc(Cl)cc4)c(C)nc32)cc1	.	.	2%	17%
O=C1c2ccccc2C(=O)N1Cc1nc2ccccc2c(=O)n1CCCN1CCOCC1	14%	3%	35µM*	-6%
COc1cc(C(=O)OCC(=O)NCc2ccc(F)cc2)ccc1OCC(C)C	1%	0%	3%	3%
CCOc1cc(/C=C2\SC(=O)N(c3ccc(O)cc3)C2=O)ccc1O	10%	10µM*	-8%	-5%
Cc1coc(=N)n1CC(=O)c1ccc(Cl)cc1	-1%	-2%	40µM*	3%
O=c1c2cc(NC(=S)NCc3cccnc3)ccc2nc2n1CCCCC2	-12%	-23%	56µM*	-2%
COc1cccc(N2CC(NC(=O)/C=C\c3ccc4c(c3)OCO4)CC2=O)c1 (stereo unspecified)	.	.	14%	2%
O=C(CC(c1ccccc1)c1ccco1)N1CCCCC1 (stereo unspecified)	-1%	-4%	?	-7%
O=C(OC1CCCCC1)c1ccc2c(c1)C1C=CCC1C(C(=O)O)N2 (stereo unspecified)	-21%	-23%	3.2µM*	-8%
COc1cccc(/C=N/Nc2ccc([N+](=O)[O-])cc2)c1O	-5%	49%	4%	-5%
O=C1CSC(=S)N1/N=C/c1cc(Br)c(O)c(Br)c1	-28%	?	20µM*	?
COC(=O)C1=C(C)NC(C)=C(C(=O)OC)C1c1ccc(-c2cc(Cl)ccc2Cl)o1	3%	-43%	-34%	9%
